Source: PubChem BioAssay (several laboratories)
Rows were chosen to be rich in hits. Some 2.4% of all compounds tested hit in one or more screens of this group.
Arbovirus anti – antivirals against arbovirus infection, primary screen, cell-based, full library, 10K replicate subset | inhibition, % at 10 µM | arbovirus infection cell-based antiviral screen | 200,000 compounds, 0.37% hits; in the data active = inhibition above about 30%
PGE2 EP2 inh – human EP2 receptor antagonists, primary screen, TR-FRET cAMP, C6 glioma cells; C6 glioma cells expressing human EP2; cells stimulated with saturating PGE2; 260,000 compounds, 0.52% hits; inhibition, % at 25 µM; Prostaglandin E2 receptor EP2 subtype (Homo sapiens), P43116;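 active = percent inhibition above 40 after rounding to a whole number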;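 also: rat C6 glioma host cells with rolipram phosphodiesterase inhibitor present; the protocol text gives 20 µM as final concentration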
Target sequence (P43116 whole entry, looked up): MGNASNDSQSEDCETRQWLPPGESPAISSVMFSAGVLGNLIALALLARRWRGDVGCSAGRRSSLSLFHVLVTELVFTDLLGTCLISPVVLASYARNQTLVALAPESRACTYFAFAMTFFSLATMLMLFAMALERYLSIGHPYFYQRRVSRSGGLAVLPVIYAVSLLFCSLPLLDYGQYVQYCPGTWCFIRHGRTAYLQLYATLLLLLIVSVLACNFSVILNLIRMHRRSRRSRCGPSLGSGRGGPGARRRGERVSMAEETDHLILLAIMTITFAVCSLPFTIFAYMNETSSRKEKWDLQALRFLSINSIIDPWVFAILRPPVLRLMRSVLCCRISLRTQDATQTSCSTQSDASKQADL
Hck-Nef inh – inhibitors of Nef-activated human Hck kinase, primary screen, biochemical, Z-Lyte FRET, 384-well, Hck-YEEI. Tyrosine-protein kinase HCK (Homo sapiens), P08631. Recombinant Hck-YEEI plus Nef, Z-Lyte FRET kinase assay. inhibition, % at 20 µM. 220,000 compounds, 0.68% hits. AID 463187, 2010;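 active = Hck-Nef kinase inhibition above about 50%, limit read from the data; inactive = inhibition below that limit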;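 also: 0% = DMSO with Hck plus Nef and 100% = Hck alone without Nef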
EP2 mod – EP2 receptor modulators, cAMP readout, primary screen, cell-based, HTRF cAMP, PGE2 stimulation | Prostaglandin E2 receptor EP2 subtype (Homo sapiens), P43116 | induction, % at 25 µM | 260,000 compounds, 0.83% hits | EP2-expressing cells, cAMP HTRF FRET, PGE2 co-stimulation;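 active = compounds whose cAMP rise, as percent of the full-agonist control response, exceeds 60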;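 also: rat C6 glioma line stably carrying human EP2 under a CMV promoter; the protocol text gives 20 µM as final concentration; 100% = response of wells given 1 µM PGE2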
p97 inhibitor – inhibitors of human p97 ATPase, primary screen, biochemical. recombinant p97 ATPase, Kinase-Glo ATP luminescence, 3 h. AID 1481, 2009. 220,000 compounds, 0.42% hits. inhibition, % at 8 µM. Transitional endoplasmic reticulum ATPase (Homo sapiens), P55072; in the data active = inhibition above about 15%;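 also: 0% = DMSO vehicle and 100% = wells lacking enzyme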
An asterisk follows results filed as active; ! = repeats disagree.

What do the screens show for `COc1cc(CN2CCc3sccc3C2C)ccc1OCC(N)=O` (stereo unspecified)?
PGE2 EP2 inh: 6; EP2 mod: -21

What do the screens show for `CCSc1cnn(-c2ccccc2)c(=O)c1SCC`?
Arbovirus anti: 8; PGE2 EP2 inh: 136*; Hck-Nef inh: -1; EP2 mod: 3; p97 inhibitor: 2

How did CN(C)c1ccc(C(C(=O)NC2CCCC2)N(C(=O)c2ccco2)c2ccc3c(c2)OCCO3)cc1 (stereo unspecified) do in these assays?
PGE2 EP2 inh: 9; EP2 mod: -1

What do the screens show for `CCCCC[C@H](O)/C=C/[C@@H]1[C@@H](C/C=C\CCCC(=O)OC)[C@@H](O)C[C@H]1O`?
Arbovirus anti: 14; PGE2 EP2 inh: 10; Hck-Nef inh: -5; EP2 mod: 52; p97 inhibitor: 0

Results for C[C@]12CCc3occc3C1CC[C@@]13C[C@@H](CCC12)[C@@](O)(CO)C3 (stereo partly specified) ?
PGE2 EP2 inh: 13; EP2 mod: -6

Results for C/C(=N\NC1=NCCN1)c1cn(C2=NCCN2)nc1C ?
PGE2 EP2 inh: 49*; EP2 mod: 8

How did COc1cccc(OC)c1C(=O)Nc1ccc(N2CCN(C)CC2)cc1 do in these assays?
PGE2 EP2 inh: 12; EP2 mod: -9

Results for CC(C)COP(=O)(OCC(C)C)C(Nc1ccccc1)c1ccccc1 (stereo unspecified) ?
PGE2 EP2 inh: 3; Hck-Nef inh: 19; EP2 mod: 70*; p97 inhibitor: -3

How did Cc1cc(OC(=O)c2ccc(S(=O)(=O)N3CCCC3)cc2)c([N+](=O)[O-])c(=O)[nH]1 do in these assays?
Arbovirus anti: 2; PGE2 EP2 inh: 5; Hck-Nef inh: 22; EP2 mod: 20; p97 inhibitor: 6

How did N#CC1c2ccccc2C=CN1C(=O)c1ccccc1 (stereo unspecified) do in these assays?
PGE2 EP2 inh: 2; Hck-Nef inh: 0; EP2 mod: -1; p97 inhibitor: -2

Results for NC(=O)Cn1nc([N+](=O)[O-])nc1Br ?
PGE2 EP2 inh: 9; EP2 mod: 7

How did CC1(C)N=C(N)N=C(N)N1c1cccc(OCc2cccc([N+](=O)[O-])c2)c1 do in these assays?
PGE2 EP2 inh: 47*; EP2 mod: 10

How did COC(=O)Nc1ccc(S(=O)(=O)N2CCC(C(=O)N(C)C3CCCCC3)CC2)cc1 do in these assays?
Arbovirus anti: 30*; PGE2 EP2 inh: 4; Hck-Nef inh: 9; EP2 mod: -24; p97 inhibitor: -6

What do the screens show for `Cc1c(OC(=O)CNC(=O)OC(C)(C)C)ccc2c3c(c(=O)oc12)CCC3`?
Arbovirus anti: 4; PGE2 EP2 inh: 10; Hck-Nef inh: 64*; EP2 mod: 3; p97 inhibitor: 2

What do the screens show for `O=[N+]([O-])c1cc(C(F)(F)F)ccc1NC1CCN(Cc2ccccc2)CC1`?
PGE2 EP2 inh: 8; Hck-Nef inh: 16; EP2 mod: 61*; p97 inhibitor: -8

What do the screens show for `O=C(CCCCCl)Nc1c2c(nc3c1CCC3)CCCC2`?
PGE2 EP2 inh: 9; EP2 mod: -27

What do the screens show for `COc1ccc(CCNC(=O)CSc2ccc3ccccc3c2)cc1OC`?
Arbovirus anti: 1; PGE2 EP2 inh: 6; Hck-Nef inh: 3; EP2 mod: -11; p97 inhibitor: -3

Results for c1ccc(CCNc2ccnc3cc4ccccc4cc23)cc1 ?
Arbovirus anti: -32; PGE2 EP2 inh: 58*; Hck-Nef inh: 156*; EP2 mod: -83; p97 inhibitor: 5

What do the screens show for `CCCCCCc1cc2cc(S(=O)(=O)c3ccc(F)cc3)c(=O)oc2cc1O`?
Arbovirus anti: 2; PGE2 EP2 inh: 5; Hck-Nef inh: 120*; EP2 mod: 6; p97 inhibitor: 2

Results for CCOC(=O)CSc1nnc2c(n1)[nH]c1c(C)cc(C)cc12 ?
PGE2 EP2 inh: 9; EP2 mod: -12

How did CCCn1c(C(C)NC(=O)c2ccccc2)nc2ccccc21 (stereo unspecified) do in these assays?
Arbovirus anti: -2; PGE2 EP2 inh: 2; Hck-Nef inh: 1; EP2 mod: 10; p97 inhibitor: -4

What do the screens show for `CC(=O)c1ccc(NC(=O)CSc2nc3ccc(C(C)C)cc3cc2C#N)cc1`?
PGE2 EP2 inh: 10; EP2 mod: 45

Results for C/C=C/Cn1c(SCc2ccccc2)nc2c1c(=O)[nH]c(=O)n2C ?
Arbovirus anti: -5; PGE2 EP2 inh: 10; Hck-Nef inh: 1; EP2 mod: 66*!; p97 inhibitor: -4

What do the screens show for `C=CCn1c(SCC(=O)OC)nc2c1c(=O)n(C)c(=O)n2C`?
PGE2 EP2 inh: 14; EP2 mod: 18

Results for CC(=O)Nc1cc2c(cc1C(=O)C(C)C)OCCO2 ?
Arbovirus anti: -2; PGE2 EP2 inh: 7; Hck-Nef inh: -4; EP2 mod: -14; p97 inhibitor: 3

What do the screens show for `COc1ccc(/C=C2\CCCC3C2=NN(C(=O)CSc2n[nH]c(N)n2)C3c2ccc(OC)cc2)cc1` (stereo unspecified)?
Arbovirus anti: -4; PGE2 EP2 inh: 5; Hck-Nef inh: 21; EP2 mod: 30; p97 inhibitor: 15*

How did CC(C)c1ccc(S(=O)(=O)/N=C2/C=C(Sc3ncn[nH]3)C(=O)c3ccccc32)cc1 do in these assays?
Arbovirus anti: -37; PGE2 EP2 inh: 122*; Hck-Nef inh: -2; EP2 mod: -27; p97 inhibitor: 22*

What do the screens show for `Nc1nc2c(s1)COc1ccccc1-2`?
Arbovirus anti: -11; PGE2 EP2 inh: 10; Hck-Nef inh: 26; EP2 mod: -49; p97 inhibitor: 1

What do the screens show for `O=C(Nc1sc2c(c1C(=O)O)CCCCC2)c1ccccc1`?
Arbovirus anti: 69*; PGE2 EP2 inh: 12; Hck-Nef inh: 20; EP2 mod: -26; p97 inhibitor: 6

What do the screens show for `CC(=O)Nc1cccc(NC(=O)c2cc(-c3cccnc3)nc3ccc(Br)cc23)c1`?
Arbovirus anti: 10; PGE2 EP2 inh: 11; Hck-Nef inh: 2; EP2 mod: -8; p97 inhibitor: 8

How did O=C1c2ccsc2SCCN1Cc1cccc(Cl)c1 do in these assays?
Arbovirus anti: 2; PGE2 EP2 inh: 10; Hck-Nef inh: -1; EP2 mod: 61*; p97 inhibitor: -2

What do the screens show for `CCOc1ccc2c(ccc(/C=C/c3cc(C)c4cccnc4c3O)[n+]2C)c1`?
PGE2 EP2 inh: 52*; EP2 mod: 50

How did Cn1c(=O)n(C)c2cc3[nH]c(CO)nc3cc21 do in these assays?
PGE2 EP2 inh: 6; EP2 mod: -2

Results for CCCC(=O)Nc1ccc(NC(=O)c2ccccc2F)nc1 ?
PGE2 EP2 inh: 9; EP2 mod: -10

Results for Cc1ccc(C(C)C(=O)N2CCC(C(=O)c3nc4ccccc4s3)CC2)cc1 (stereo unspecified) ?
EP2 mod: 6

What do the screens show for `c1cncc(-c2nc(NCC3COc4ccccc4O3)c3ccccc3n2)c1` (stereo unspecified)?
Arbovirus anti: -36; Hck-Nef inh: 9; EP2 mod: -50; p97 inhibitor: 2

How did COc1ccccc1Nc1nc2ccc(C)cc2cc1C#N do in these assays?
Arbovirus anti: -2; Hck-Nef inh: 2; EP2 mod: 61*; p97 inhibitor: 2
